# Reference: the supplement of paper PMC8728848
# About 410 targets per protein were measured; listed, in parts, are those with the strongest signals and a random draw of the rest.
# B1: LSECtin (Homo sapiens), Q6UXB4 (protein)
# chain: MDTTRYSKWGGSSEEVPGGPWGRWVHWSRRPLFLALAVLVTTVLWAVILSILLSKASTERAALLDGHDLLRTNASKQTAALGALKEEVGDCHSCCSGTQAQLQTTRAELGEAQAKLMEQESALRELRERVTQGLAEAGRGREDVRTELFRALEAVRLQNNSCEPCPTSWLSFEGSCYFFSVPKTTWAAAQDHCADASAHLVIVGGLDEQGFLTRNTRGRGYWLGLRAVRHLGKVQGYQWVDGVSLSFSHWNQGEPNDAWGRENCVMMLHTGLWNDAPCDSEKDGWICEKRHNC
# Assays:
# Assay in all cases: glycan array binding signal (z-score within array); higher = stronger binding
# Conditions in all cases: glycan notation: IUPAC condensed, linker removed
# Fuc(a1-2)Gal = target: Fuc(a1-2)Gal
# Outline: (§1)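 The Consortium for Functional Glycomics database supplied 3228 glycan arrays, of which those lacking an available protein sequence were dropped. The binding signal, a within-array Z-score, was averaged across arrays of the same protein sequence and across linkers. Negative scores can be read as non-binding.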
# [1] = target: Fuc(a1-2)Gal(b1-3)GlcNAc6S
# Outline: as §1
# [2] = target: Fuc(a1-2)Gal6S(b1-3)GlcNAc
# Outline: as §1
# [3] = target: Fuc(a1-2)[Gal(a1-3)]Gal(b1-3)GlcNAc
# Outline: as §1
# [4] = target: Fuc(a1-2)[Gal(a1-3)]Gal(b1-3)GlcNAc(b1-3)GalNAc
# Outline: as §1
# [5] = target: Fuc(a1-2)[Gal(a1-3)]Gal(b1-4)[Fuc(a1-3)]Glc
# Outline: as §1
# [6] = target: Fuc(a1-2)[GalNAc(a1-3)]Gal(b1-4)GlcNAc(b1-2)Man(a1-3)[GalNAc(a1-3)[Fuc(a1-2)]Gal(b1-4)GlcNAc(b1-2)Man(a1-6)]Man(b1-4)GlcNAc(b1-4)GlcNAc
# Outline: as §1
# [7] = target: Fuc(a1-3)[Gal(b1-4)]GlcNAc(b1-2)Man(a1-3)[Fuc(a1-3)[Gal(b1-4)]GlcNAc(b1-2)Man(a1-6)]Man(b1-4)GlcNAc(b1-4)[Fuc(a1-6)]GlcNAc
# Outline: as §1
# [8] = target: Fuc(a1-3)[Gal3S(b1-4)]Glc6S
# Outline: as §1
# Fuc(a1-4)GlcNAc = target: Fuc(a1-4)GlcNAc
# Outline: as §1
# Gal(a1-4)Gal(b1-4)GlcNAc = target: Gal(a1-4)Gal(b1-4)GlcNAc
# Outline: as §1
# [9] = target: Gal(a1-4)Gal(b1-4)GlcNAc(b1-3)Gal(b1-4)Glc
# Outline: as §1
# [10] = target: Gal(b1-3)GlcNAc(b1-3)Gal(b1-4)GlcNAc(b1-3)Gal(b1-4)GlcNAc(b1-2)[Gal(b1-3)GlcNAc(b1-3)Gal(b1-4)GlcNAc(b1-3)Gal(b1-4)GlcNAc(b1-6)]Man(a1-6)[Gal(b1-3)GlcNAc(b1-3)Gal(b1-4)GlcNAc(b1-3)Gal(b1-4)GlcNAc(b1-2)Man(a1-3)]Man(b1-4)GlcNAc(b1-4)[Fuc(a1-6)]GlcNAc
# Outline: as §1
# [11] = target: Gal(b1-3)GlcNAc(b1-3)Gal(b1-4)[Fuc(a1-3)]GlcNAc(b1-6)[Gal(b1-3)GlcNAc(b1-3)]Gal(b1-4)Glc
# Outline: as §1
# [12] = target: Gal(b1-3)GlcNAc(b1-6)Gal(b1-4)GlcNAc
# Outline: as §1
# [13] = target: Gal(b1-3)[GlcNAc(b1-6)]GalNAc
# Outline: as §1
# [14] = target: Gal(b1-3)[Neu5Ac(a2-6)]GlcNAc(b1-6)Gal(b1-4)Glc
# Outline: as §1
# [15] = target: Gal(b1-4)GlcNAc(b1-2)Man(a1-3)[Gal(b1-4)GlcNAc(b1-2)Man(a1-6)]Man(b1-4)GlcNAc(b1-4)GlcNAc
# Outline: as §1
# [16] = target: Gal(b1-4)GlcNAc(b1-2)Man(a1-6)[GlcNAc(b1-2)Man(a1-3)]Man(b1-4)GlcNAc(b1-4)GlcNAc
# Outline: as §1
# [17] = target: Gal(b1-4)GlcNAc(b1-3)Gal(b1-4)GlcNAc(b1-2)[Gal(b1-4)GlcNAc(b1-3)Gal(b1-4)GlcNAc(b1-6)]Man(a1-6)[Gal(b1-4)GlcNAc(b1-3)Gal(b1-4)GlcNAc(b1-2)Man(a1-3)]Man(b1-4)GlcNAc(b1-4)GlcNAc
# Outline: as §1
# [18] = target: Gal(b1-4)GlcNAc(b1-3)Gal(b1-4)GlcNAc(b1-3)Gal(b1-4)GlcNAc(b1-3)Gal(b1-4)GlcNAc(b1-2)Man(a1-3)[Gal(b1-4)GlcNAc(b1-3)Gal(b1-4)GlcNAc(b1-3)Gal(b1-4)GlcNAc(b1-3)Gal(b1-4)GlcNAc(b1-2)Man(a1-6)]Man(b1-4)GlcNAc(b1-4)GlcNAc
# Outline: as §1
# [19] = target: Gal(b1-4)GlcNAc(b1-3)Gal(b1-4)GlcNAc(b1-3)Gal(b1-4)GlcNAc(b1-3)Gal(b1-4)GlcNAc(b1-2)Man(a1-3)[Gal(b1-4)GlcNAc(b1-3)Gal(b1-4)GlcNAc(b1-3)Gal(b1-4)GlcNAc(b1-3)Gal(b1-4)GlcNAc(b1-2)Man(a1-6)]Man(b1-4)GlcNAc(b1-4)[Fuc(a1-6)]GlcNAc
# Outline: as §1
# [20] = target: Gal3S(b1-3)[Fuc(a1-4)]GlcNAc
# Outline: as §1
# [21] = target: Gal3S(b1-4)[Fuc(a1-3)]GlcNAc6S
# Outline: as §1
# Gal4S(b1-4)GlcNAc = target: Gal4S(b1-4)GlcNAc
# Outline: as §1
# Gal6S(b1-3)GlcNAc6S = target: Gal6S(b1-3)GlcNAc6S
# Outline: as §1
# Gal6S(b1-4)Glc = target: Gal6S(b1-4)Glc
# Outline: as §1
# Gal6S(b1-4)GlcNAc6S = target: Gal6S(b1-4)GlcNAc6S
# Outline: as §1
# GalNAc(b1-3)Gal = target: GalNAc(b1-3)Gal
# Outline: as §1
# [22] = target: GalNAc(b1-3)Gal(a1-6)Gal(b1-4)Glc
# Outline: as §1
binder,measurement,setting,value
B1,glycan array binding signal (z-score),Fuc(a1-2)Gal,-0.224
same,glycan array binding signal (z-score),[1],-0.125
same,glycan array binding signal (z-score),[2],-0.129
same,glycan array binding signal (z-score),[3],-0.157
same,glycan array binding signal (z-score),[4],-0.129
same,glycan array binding signal (z-score),[5],-0.135
same,glycan array binding signal (z-score),[6],2.77
same,glycan array binding signal (z-score),[7],-0.124
same,glycan array binding signal (z-score),[8],4.05
same,glycan array binding signal (z-score),Fuc(a1-4)GlcNAc,-0.206
same,glycan array binding signal (z-score),Gal(a1-4)Gal(b1-4)GlcNAc,0.114
same,glycan array binding signal (z-score),[9],-0.084
same,glycan array binding signal (z-score),[10],-0.127
same,glycan array binding signal (z-score),[11],-0.13
same,glycan array binding signal (z-score),[12],-0.137
same,glycan array binding signal (z-score),[13],0.004
same,glycan array binding signal (z-score),[14],-0.085
same,glycan array binding signal (z-score),[15],-0.21
same,glycan array binding signal (z-score),[16],5.9
same,glycan array binding signal (z-score),[17],-0.139
same,glycan array binding signal (z-score),[18],-0.133
same,glycan array binding signal (z-score),[19],-0.123
same,glycan array binding signal (z-score),[20],-0.158
same,glycan array binding signal (z-score),[21],-0.133
same,glycan array binding signal (z-score),Gal4S(b1-4)GlcNAc,-0.143
same,glycan array binding signal (z-score),Gal6S(b1-3)GlcNAc6S,-0.136
same,glycan array binding signal (z-score),Gal6S(b1-4)Glc,-0.141
same,glycan array binding signal (z-score),Gal6S(b1-4)GlcNAc6S,-0.109
same,glycan array binding signal (z-score),GalNAc(b1-3)Gal,-0.182
same,glycan array binding signal (z-score),[22],-0.134
